Source: PubChem BioAssay
An excerpt weighted towards active compounds, which were near 1.3% of everything screened.
RXFP1 antag: antagonists of human relaxin receptor RXFP1 | HEK293-RXFP1, relaxin-stimulated cAMP HTRF, 30 min; active compounds read low | AID 1259400 | activity change, negative = inhibition, % at 57.5 µM | 350,000 tested, 0.59% active;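 active = activity change of -60% or lower, but not beyond a set lower limit; inconclusive = change between -60% and -40%, or beyond the set limit; inactive = change above -40%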
Target sequence (Q9HBX9 whole entry, looked up): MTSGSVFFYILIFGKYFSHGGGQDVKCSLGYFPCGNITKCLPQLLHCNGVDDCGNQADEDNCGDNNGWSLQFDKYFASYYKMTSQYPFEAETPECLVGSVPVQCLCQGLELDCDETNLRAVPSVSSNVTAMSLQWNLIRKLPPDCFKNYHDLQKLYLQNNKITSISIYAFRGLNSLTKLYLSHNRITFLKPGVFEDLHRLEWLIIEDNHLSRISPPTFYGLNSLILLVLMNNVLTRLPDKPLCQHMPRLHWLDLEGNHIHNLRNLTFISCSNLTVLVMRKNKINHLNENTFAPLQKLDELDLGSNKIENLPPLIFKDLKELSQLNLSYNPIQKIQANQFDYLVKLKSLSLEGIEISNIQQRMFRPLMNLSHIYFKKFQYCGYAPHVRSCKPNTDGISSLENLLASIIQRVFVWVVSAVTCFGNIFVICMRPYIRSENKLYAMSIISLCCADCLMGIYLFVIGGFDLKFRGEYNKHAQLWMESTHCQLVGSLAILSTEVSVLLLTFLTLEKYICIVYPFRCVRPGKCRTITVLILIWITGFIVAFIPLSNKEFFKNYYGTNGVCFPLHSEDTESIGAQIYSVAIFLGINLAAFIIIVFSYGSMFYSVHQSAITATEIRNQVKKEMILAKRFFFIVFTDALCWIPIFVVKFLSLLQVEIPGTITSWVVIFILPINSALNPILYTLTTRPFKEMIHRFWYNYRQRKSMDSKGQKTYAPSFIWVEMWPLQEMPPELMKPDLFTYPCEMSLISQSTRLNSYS
Akt phos inh: Akt phosphorylation inhibition; activity change, % for hits at 50 µM; AID 651550; 360,000 tested, 0.32% active; Neuro2A IGF-stimulated pAkt S473 HTRF, 20 min; active compounds read low; in the data active = activity change below about -80%; inconclusive = mostly about -51% to -80%
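Neuro2A cells in DMEM with 0.5% FBS, overnight at 37 deg C, given compound at single 50 µM final, then IGF (6 nM final) for 20 min at 37 deg C. Lysed; phospho-Akt Ser473 by HTRF after 24 h, 665/615 ratio.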
gsp agonist: agonists of gsp mutant (McCune-Albright syndrome). gsp mutant cells, cAMP HTRF, 30 min. Potency, µM (titrated, usually from 76.9 µM), actives largely listed as activators. 340,000 tested, 0.13% active. AID 624287; active = well fitted activation curve with a large enough effect; inconclusive = small, poorly fitted or top-dose-only effect, or another doubt; inactive = no such curve, though single readings can be large or run the other way; cell line not stated here;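 also: phosphodiesterase inhibitor Ro 20-1724 added with compounds to block cAMP breakdown; nearly all actives have a fitted effect of over 60% in size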
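Cells stably selected in G418 were plated at 2000/well, grown 16-24 hr, then given compounds in DMSO with the PDE inhibitor […] (300 uM solution added) for 30 min at 37C; cAMP was read by HTRF.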
RXFP1 agonist: RXFP1 (human) receptor agonism | Q9HBX9 | HEK293T-RXFP1 cAMP TR-FRET, 30 min; response scale: percent of porcine relaxin response, buffer zero | Potency, µM (highest dose often 57.5 µM), most hits filed as activators | 370,000 tested, 0.3% active; active = well fitted activation curve with a large enough effect; inconclusive = small, poorly fitted or top-dose-only effect; also: nearly all actives have a fitted effect of over 60% in size
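HEK293 cells stably expressing RXFP1, treated 30 min at 37C with compounds plus PDE4 inhibitor Ro 20174; cAMP measured by HTRF TR-FRET. Normalized to buffer and 29 nM porcine relaxin; EC50 by Hill fit.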
gsp antag: antagonizes gsp, the McCune-Albright syndrome mutation | Potency, µM (series often up to 76.9 µM), hits mostly inhibitors | AID 624288 | gsp-mutant cells, cAMP HTRF, 30 min | 340,000 tested, 0.4% active; calls by dose curve; cell line not stated here;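 also: intracellular cAMP measured with PDE inhibitor Ro 20-1724 present during compound exposure; nearly all actives have a fitted effect of over 65% in size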
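HTRF cAMP measurement after 30 min RT detection following 30 min, 37C compound treatment alongside […] (added as 300 uM solution) in G418-selected cells seeded at 2000/well and grown 16–24 h.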
Of the large screens only hits and unclear results are named; the others gave an inactive call.

Cc1ccc(C)c(NC(=O)CN2CCSc3ccc(S(=O)(=O)N4CCCC4)cc32)c1	none (no result: RXFP1 antag, Akt phos inh, gsp agonist, gsp antag)
C/C(=N/NC(N)=S)c1cc2ccc(O)cc2oc1=O	none
O=C(CSc1nnc(-c2ccncc2)n1Cc1ccccc1)NCCc1ccccc1	none
Cc1ccc(NC(=O)Nc2cccc([N+](=O)[O-])c2)cc1F	gsp antag inconclusive
O=C1/C(=C/c2ccc(N3CCOCC3)o2)SC(=Nc2ccccc2)N1CCc1c[nH]c2ccccc12	RXFP1 antag -81
C=CCc1cc(Cl)ccc1OCCOCCNC(C)CC (stereo not given)	RXFP1 antag inconclusive
Cc1ccc(C(=O)N(CCCN(C)C)c2nc3ccc(Cl)cc3s2)cc1C	RXFP1 antag -100
O=C(CCNC(=O)Cn1cnc2ccccc2c1=O)NCC1COc2ccccc2O1 (stereo not given)	Akt phos inh -107%
Cc1c(-c2ccccc2Br)nc2ccccc2c1C(=O)O	none (no result: RXFP1 agonist)
CC(C)(C)C(=O)N1N=C(c2ccc(NS(C)(=O)=O)cc2)CC1c1cccs1 (stereo not given)	RXFP1 antag inconclusive, gsp antag 11µM
C=CCNC(=S)Nc1sc2c(c1C(=O)OCC)CC(C)(CC)OC2 (stereo not given)	gsp antag 7.9µM
C/C(=N\O)[C@@H](C)NCC(C)(C)CN[C@H](C)/C(C)=N/O	none (no result: Akt phos inh, gsp agonist, RXFP1 agonist, gsp antag)
C[C@@H]1CN([C@H](C)CO)C(=O)c2cc(Br)cnc2O[C@H]1CN(C)C(=O)c1ccccc1	none (no result: RXFP1 agonist, gsp antag)
COc1ccc2nc(NC(=O)c3nc(S(=O)(=O)Cc4ccccc4F)ncc3Cl)sc2c1	RXFP1 antag -83 (no result: Akt phos inh, gsp agonist, gsp antag)
COc1cc2nc(Nc3ccc(C)c(Cl)c3)nc(N)c2cc1OC	none
O=C(Nc1ccc2oc(-c3ccncc3)nc2c1)c1c(F)c(F)c(F)c(F)c1F	none
O=C(Nc1nc2ccsc2c(=O)s1)c1ccc(Cl)cc1	gsp agonist inconclusive, RXFP1 agonist 13µM
Cc1cc(Br)ccc1NC(=O)CN(C)C(=O)C1CCN(c2ncnc3sc(C)c(C)c23)CC1	gsp antag 32µM (no result: RXFP1 agonist)
O=C(Nc1nc(-c2ccccc2)cs1)c1ccc2c(=O)n3c(nc2c1)CCCCC3	gsp antag 40µM
Fc1ccc(CN2CCN(c3ncnc4scc(-c5ccc(F)cc5)c34)CC2)cc1	RXFP1 antag -68
Cc1cccc(CN2C(=O)/C(=C\c3ccc(C(=O)NCCN4CCOCC4)cc3)Sc3ccccc32)c1	RXFP1 antag -87, gsp agonist inconclusive
O=S(=O)(Nc1ccc(Br)cc1)c1ccc2nc(-c3ccccc3)[nH]c2c1	none (no result: RXFP1 antag, Akt phos inh, gsp agonist, gsp antag)
CCOC(=O)COc1cc(N2C(=O)CSCC2=O)c(Cl)cc1Cl	none
O=C(Nc1ccc2c(c1)CCC2)C1CCCN(c2ncccn2)C1 (stereo not given)	none
Cc1ccc2[nH]c3c(N4CCN(Cc5ccc6c(c5)OCO6)CC4)ncnc3c2c1	none (no result: RXFP1 antag, Akt phos inh, gsp agonist, gsp antag)
O=C(CN1C(=O)CCC1=O)Nc1ccc(Br)cc1	Akt phos inh -103%
N#CC1=C(N)OC2=C(C(=O)CCC2)C1c1ccoc1 (stereo not given)	none
Cc1cccc(N2CCN(C(=O)c3ccc(CS(=O)Cc4ccc(Cl)cc4)o3)CC2)c1C (stereo not given)	RXFP1 antag -78
CCC(C)NCCOCCOc1ccc(Cl)c2ccccc12 (stereo not given)	RXFP1 antag -78
COc1ccc(/C=C2\SC(=S)N(CC3CCCO3)C2=O)cc1 (stereo not given)	none
Cc1cc(C)cc(N2C(=O)C3C4C=CC(C4)C3C2=O)c1 (stereo not given)	Akt phos inh -104%
CCOC(=O)C1=C(C)N=C2SC(C(=O)OC)=CC(=O)N2C1c1ccc(F)cc1 (stereo not given)	Akt phos inh -87%, gsp antag inconclusive
C(=N\Nc1nc(Nc2ccccc2)nc(N2CCOCC2)n1)/c1c[nH]c2ccccc12	none
CCCS(=O)(=O)c1nc(S(=O)(=O)c2ccc(C)cc2)c(N2CCN(C)CC2)s1	gsp agonist 3.2µM, RXFP1 agonist inconclusive
C=CCOc1ccc(C2C(C(=O)c3ccco3)=C(O)C(=O)N2c2nnc(C)s2)cc1 (stereo not given)	RXFP1 agonist 14µM
COc1ccc(/C=N/n2cnnc2SCCO)cc1OC	none
O=C(NC(=S)Nn1cnc2c(cnn2-c2ccccc2)c1=O)c1ccc(Cl)cc1	RXFP1 antag -72, gsp antag inconclusive
COc1cc(OC)c(NC(=O)c2ccccc2F)cc1Cl	gsp agonist inconclusive
O=C(CCn1nnc2ccccc21)Nc1nnc(COc2ccccc2F)s1	none
O=C(Cn1cc(C(=O)C2CC2)c2ccccc21)Nc1ccc(Br)cc1	RXFP1 agonist 20µM (no result: Akt phos inh, gsp agonist, gsp antag)
CCn1c(C)nc2cc(S(=O)(=O)N3CCCCC3)ccc21	none
CCOC(=O)c1c(C)[nH]c(-c2csc(C)n2)c1C	RXFP1 antag -67
CCCCn1nnnc1SCC(=O)NCc1ccccc1	Akt phos inh -115%
COc1cccc2cc(C(=O)Nc3ccc(F)cc3)c(=Nc3ccc(C(=O)O)cc3)oc12	gsp antag 11µM
Cc1ccc(OCC(=O)Nc2ccc3nc(Nc4cccc(Cl)c4)cc(C)c3c2)cc1	RXFP1 agonist 14µM (no result: Akt phos inh, gsp agonist, gsp antag)
CCOCN(C(=O)Cn1cnc2cc(C)c(C)cc21)c1c(C)cccc1CC	none (no result: Akt phos inh, gsp agonist, gsp antag)
CCOC(=O)c1c(NC(=O)C2COc3ccccc3O2)sc2c1CCN(Cc1ccccc1)C2 (stereo not given)	none
COc1ccc(N2CCN(C(CNS(=O)(=O)c3ccc(OC)c(C)c3)c3ccco3)CC2)cc1 (stereo not given)	none (no result: Akt phos inh, gsp agonist, gsp antag)
CCOc1cccc(-c2c(C(=O)N/N=C(\C)c3ccncc3)nnn2-c2nonc2N)c1	RXFP1 antag -62
O=C(Nc1nc(=O)c2ccccc2s1)c1ccc(Cl)cc1	gsp agonist inconclusive, RXFP1 agonist 32µM
Cc1ccccc1NC(=O)c1c(C)oc2ccc(O)c(CN3CCCC3)c12	none (no result: Akt phos inh, gsp agonist, gsp antag)
CC(c1ccccc1)N1C(=O)c2ccc(C(=O)Nc3ccc(Br)cc3C(=O)O)cc2C1=O (stereo not given)	gsp antag 35µM
COc1cc2c(cc1NC(=O)C(C)Sc1ccc(NC(C)=O)cc1)oc1ccccc12 (stereo not given)	gsp agonist inconclusive, gsp antag 20µM
Cc1ccc(-c2cc(C(F)(F)F)n3nc(C(=O)Nc4sc5c(c4C#N)CCC(C)C5)cc3n2)cc1 (stereo not given)	none (no result: Akt phos inh, gsp agonist, gsp antag)
COc1ccc(-n2nc(C(=O)NCCc3ccc(OC)c(OC)c3)c3c4ccccc4n(C)c3c2=O)cc1	none (no result: Akt phos inh, gsp agonist, gsp antag)
CCCn1c(=O)c2sccc2n2c(CCCC(=O)NC3CCC(C)CC3)nnc12 (stereo not given)	none (no result: Akt phos inh, gsp agonist, gsp antag)
CC1=C(C(=O)Nc2ccccc2Br)C2(CCC(C)CC2)OC1=O (stereo not given)	none (no result: Akt phos inh, gsp agonist, gsp antag)
